# From PubChem BioAssay
# Most compounds without a hit are left out; they make up all but 7.3% or so of the library.
# FLuc counter = inhibits or activates purified firefly luciferase, miR-21 counter-screen | AID 588342 | P08659 | hit rate 6.9% among 360,000 | Potency, µM (titrated, usually from 57.5 µM), for inactives: top-dose activity change, negative = inhibition, most hits filed as inhibitors | purified FLuc, Km substrates, luminescence inhibition;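 note: plate controls were vehicle for no effect and reference inhibitor for full effect; nearly all actives have a fitted effect of over 55% in size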
# Target sequence (P08659 whole entry, looked up): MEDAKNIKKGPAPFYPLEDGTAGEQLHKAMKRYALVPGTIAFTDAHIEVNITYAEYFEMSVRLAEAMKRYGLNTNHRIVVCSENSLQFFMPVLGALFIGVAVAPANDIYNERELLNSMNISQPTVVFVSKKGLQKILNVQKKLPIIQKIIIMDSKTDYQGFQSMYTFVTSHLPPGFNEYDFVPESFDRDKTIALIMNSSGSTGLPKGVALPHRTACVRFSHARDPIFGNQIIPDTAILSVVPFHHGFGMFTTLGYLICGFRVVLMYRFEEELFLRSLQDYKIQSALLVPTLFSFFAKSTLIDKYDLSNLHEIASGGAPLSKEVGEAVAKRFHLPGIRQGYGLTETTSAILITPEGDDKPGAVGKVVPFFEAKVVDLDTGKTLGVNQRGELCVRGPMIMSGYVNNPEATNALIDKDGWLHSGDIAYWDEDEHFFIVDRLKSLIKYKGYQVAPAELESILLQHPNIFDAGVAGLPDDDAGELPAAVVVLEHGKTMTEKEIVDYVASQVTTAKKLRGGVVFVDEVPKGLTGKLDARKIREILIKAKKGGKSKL
#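 Biochemical qHTS of compounds, final roughly 60 µM downward over six points, against 10 nM purified firefly luciferase using Km concentrations of substrates (10 uM D-luciferin, 10 uM ATP) in Tris acetate pH 7.5 buffer; luminescence output.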
# ELG1 genotox = induces genotoxicity in HEK293T cells with luciferase-tagged ELG1; Potency, µM (top dose mostly 46 µM), inactives show at the highest dose activity change, positive = activation, hits mostly activators; AID 504466; HEK293T ELG1-luciferase reporter, luminescence, 16 h; hit rate 1.3% among 330,000; note: % of control where 0% means no effect; nearly all actives have a fitted effect of over 60% in size
#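 HEK293T cells expressing luciferase-tagged ELG1 were treated with compound or DMSO for 16 hr at 37°C. Luciferase activity was then read after 30 min with ONE-Glo at room temperature; rising signal flags genetic stress.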
# NPC1 promoter act = activators of NPC1 promoter; Huh7 NPC1 promoter luciferase reporter, 24 h; hit rate 2.4% among 320,000; Potency, µM (titrated, usually from 9.22 µM), inactives show at the highest dose activation, most hits filed as activators; AID 485313; note: % of control where 0% means no effect; nearly all actives have a fitted effect of over 60% in size
#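 Readout is luciferase luminescence, reflecting NPC1 promoter activation in stably transfected Huh7 cells after 24 h compound exposure at 37 °C in reduced-serum medium with 10% FBS.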
# uPA surface inh = cell surface uPA generation inhibition | cell surface uPA generation assay, qHTS | Potency, µM (titrated, usually from 38.3 µM), without a hit: at the highest dose activity change, negative = inhibition, usual class: inhibitors | hit rate 0.31% among 330,000 | AID 540303; active = well fitted inhibition curve with a large enough effect; inconclusive = small, poorly fitted or top-dose-only effect; inactive = no such curve, though single readings can be large or run the other way; tested in mouse RAW 264.7 cells; note: % is set by controls: 0 for no effect and ±100 for the full control effect; nearly all actives have a fitted effect of over 55% in size
# Rab9 promoter act = activates the Rab9 promoter; Huh7 Rab9 promoter-luciferase reporter, luminescence, 24 h; Potency, µM (titrated, usually from 9.22 µM), inactives show top-dose activation, negative = inhibition, usual class: activators; hit rate 2.8% among 320,000; note: % of control where 0% means no effect; nearly all actives have a fitted effect of over 60% in size
#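 Stable Rab9-luc Huh7, 1500 cells/well, 2 h settle; cmpd in DMSO, 24 h, 37 °C/5% CO2; luciferase reagent 10 min RT; luminescence.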
# SMN2 splice enh = enhancers of SMN2 splice variant expression; HEK293 SMN2-luciferase splicing reporter, luminescence, 30-36 h; Potency, µM (doses to about 46.1 µM), for inactives: at the top dose activity change, positive = activation, hits mostly activators; hit rate 2.8% among 210,000; note: % of control where 0% means no effect; nearly all actives have a fitted effect of over 55% in size
#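 HEK293 cells carry an SMN2 minigene-luciferase reporter in which exon 7 inclusion puts luciferase in frame. Cells were seeded at 2000 cells/well, attached for 10-12 hours, then exposed to compounds for 30-36 hours at 37C before ONE-Glo luminescence.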
# Numbers without * were called inactive; ? = inconclusive; / = no result shown; [ ] = dose if it differs, or a comment. Unless noted, calls come from the whole dose curve; as a rule, active = well fitted curve in the direction sought with a large enough effect; inconclusive = small, poorly fitted or top-dose-only effect, or another doubt; inactive = no such curve, though single readings can be large; an effect the other way counts as inactive or inconclusive. Potency is the fitted concentration of half-maximal effect.
SMILES,FLuc counter,ELG1 genotox,NPC1 promoter act,uPA surface inh,Rab9 promoter act,SMN2 splice enh
O=C(O)c1cc([N+](=O)[O-])ccc1C(=O)Nc1cccc([N+](=O)[O-])c1,-2.4%,0.9%,-2.4%,0.1%,-3.9%,/
Oc1ccc(-c2cnc(-c3ccc(O)cc3)nc2)cc1,1.07µM*,2.91µM*,1.12µM*,-5.1%,?,/
NS(=O)(=O)c1cccc(NS(=O)(=O)c2ccc(/C=C/C(=O)OCC(=O)c3ccccc3)cc2)c1,?,-2.9%,0.1%,-0.4%,?,14.4%
O=c1[nH]ncc(N/N=C/c2ccccc2)c1Cl,2.3%,?,-1.4%,-9.8%,-7.9%,-1.9%
COc1cc(/C=C2\SC(c3ccc(C)cc3)=NC2=O)cc(OC)c1OC,2.4%,0.2%,-1.6%,7.7%,-5.8%,24.1%
Cc1ccnc(NC(=O)COc2ccc3oc4c(c3c2)CCCC4)c1,4.26µM*,?,17.4%,4.2%,4.5%,-20.5%
Nc1nnc(SCCOc2cccc(Br)c2)s1,?,8.9%,12.5%,/,14.4%,-2.3%
Cc1ccc(-c2csc(-c3ccncc3)n2)cc1,10.7µM*,?,?,7.1%,3.98µM*,?
O=C(CSc1ccccn1)N/N=C/c1ccccc1[N+](=O)[O-],-19.6%,7.6%,12.0%,-3.9%,8.7%,9.6%
COc1ccccc1NC(=O)Nc1cc(F)ccc1F,23.9µM*,2.8%,11.4%,-6.9%,1.6%,5.5%
Cc1cc(C(=O)OCC(=O)Nc2c(F)cccc2F)c(C)n1-c1ccccc1,10.7µM*,15.6%,24.4%,3.2%,25.4%,-6.3%
COc1ccc(O)c(C(=O)/C=C/c2cc3ccccc3o2)c1,?,/,-1.9%,-5.1%,-6.8%,/
CN(C)S(=O)(=O)c1ccc2c(c1)N(CC(=O)NCc1ccc(F)cc1)C(=O)CS2,4.1%,/,/,/,/,/
Cc1nnc2c3ccccc3nc(Nc3ccccc3C(=O)O)n12,?,/,/,/,/,-1.8%
Cc1ccc(S(=O)(=O)N2CCOCC2)cc1NC(=O)Cn1c(=O)ccn(Cc2ccccc2)c1=O,/,/,/,-3.5%,/,/
Nc1cc(=O)[nH]c(SCC(=O)Nc2nnc(-c3ccccc3)s2)n1,23.9µM*,7.0%,7.6%,0.7%,13.9%,19.6%
c1ccc(-c2cccs2)nc1,5.5%,-2.4%,0.7%,-4.3%,-0.1%,/
CC(C)CCNc1ncnc2c1cnn2-c1cccc(Cl)c1,16.9µM*,/,/,/,/,/
COc1ccc2[nH]cc(CCNc3nc(-c4ccc(C(=O)N(C)C)cc4)nc4ccccc34)c2c1,/,/,/,/,/,11.2µM*
Cc1ccc(/C=N/Nc2nc3ccccc3s2)o1,0.849µM*,0.82µM*,?,-12.5%,?,2µM*
O=C(/C=C/c1ccc(O)c(O)c1)c1ccccc1O,8.49µM*,?,-0.4%,-4.3%,-17.7%,/
C/C=C/C=C/C(=O)N1CC2(CC(c3cccc(NC(=O)CCCCC)c3)=NO2)C[C@H]1C(N)=O (stereo partly drawn),-16.9%,-3.4%,-2.7%,1.6%,-1.4%,/
Cc1ccc(C(=O)NC(=S)Nc2ccc(N3CCN(C(=O)c4ccco4)CC3)cc2)cc1,1.1%,-11.2%,-2.2%,1.8%,-7.1%,/
C/C=C(\C)[C@H](O)C[Si](C)(C)c1ccccc1,/,/,/,/,/,0.5%
COc1ccccc1-c1c(C)nn2c(N)c(-c3ccccc3)cnc12,19µM*,-0.5%,11.8%,-8.6%,15.1%,/
SMILES,FLuc counter,ELG1 genotox,NPC1 promoter act,uPA surface inh,Rab9 promoter act,SMN2 splice enh
CCc1ccc(-c2csc(NC(=O)Oc3ccccc3)n2)cc1,6.01µM*,?,?,0.8%,?,/
N#CCc1nc(CSc2nc3ccccc3o2)cs1,23.9µM*,?,?,-3.5%,?,4.1%
C/C(=N\NC(=S)Nc1cc(S(=O)(=O)N2CCOCC2)ccc1Cl)c1ccccc1F,26.9µM*,7.9%,-5.2%,-8.8%,-14.7%,-82.3%
Cc1ccccc1OCc1nnc(SCC(=O)Nc2ccc3c(c2)OCO3)n1C,1.1%,15.8%,-3.0%,/,-5.5%,-10.5%
c1ccc(CSc2nnc(-c3ccco3)o2)cc1,16.9µM*,?,?,0.7%,?,/
COc1cccc(CNC(=O)c2cccc(Br)c2)c1,-10.6%,0.3%,9.2%,-2.7%,0.1%,-4.1%
CCOc1ccc(-c2ccc(SCC(=O)N3CCN(c4ccccc4)CC3)nn2)cc1,?,1.2%,2.7%,/,-2.4%,-15.8%
CCOc1ccc(NC(=O)NC(=O)N(C(C)C)S(C)(=O)=O)cc1,4.7%,0.6%,-6.2%,2.8%,11.8%,-14.0%
CSc1ccccc1C(=O)N1CCCC(CNC(=O)c2ccc(F)cc2)C1 (stereo not drawn),-10.4%,-0.6%,-1.3%,2.3%,-1.5%,/
COC(=O)c1ccc(C(=O)Nc2ccc(F)cc2)cc1,12µM*,14.1%,2.51µM*,?,?,/
CC(C)(C)n1ncc2c(=O)n(Cc3c(F)cccc3Cl)cnc21,23.9µM*,-9.0%,20.1%,-1.0%,3.6%,-15.2%
COc1ccc(-c2cccc(C(=O)Nc3ccc(C)cc3)c2)cc1,-17.8%,0.5%,-3.8%,-3.6%,3.2%,-0.5%
COc1cc(C2c3c(oc4ccccc4c3=O)C(=O)N2c2nncs2)cc(OC)c1OC (stereo not drawn),0.9%,/,/,/,/,-4.9%
Cc1nc(NC(=O)c2ccco2)sc1C(=O)O,10.7µM*,4.1%,0.8%,8.3%,-0.1%,/
Cc1cccnc1NC(=S)NCCc1ccccc1,16.9µM*,?,23.5%,-0.7%,?,?
O=C1NCCN/C1=C\C(=O)c1ccc(F)cc1,?,18.4%,28.8%,-2.8%,?,/
O=C(COc1ccc(C(=O)c2ccccc2)cc1)NCC1CCCCC1,1.2%,-0.2%,-0.7%,-7.4%,1.0%,-30.3%
COc1ccc(/C=N/NC(=O)C(C)Sc2ccccn2)cc1[N+](=O)[O-] (stereo not drawn),-6.0%,-0.1%,0.6%,-0.5%,-8.9%,-25.5%
Cc1ccc(N2C(=O)C3C(C2=O)C2C=CC3C23CC3)cc1 (stereo not drawn),10.7µM*,6.2%,10.4%,-3.2%,11.2%,-7.5%
Cc1ccc(NC(=O)COC(=O)CCc2ccccc2)c(Cl)c1,16.9µM*,7.6%,-1.3%,0.1%,-1.6%,/
Cc1csc(NC(=O)CSc2nnc(C)s2)n1,-6.5%,5.3%,13.7%,1.7%,17.9%,-3.5%
CC(Oc1ccccc1)C(=O)Nc1nc2c(s1)C(=O)CC(C)(C)C2 (stereo not drawn),-7.8%,1.0%,1.3%,-1.4%,-2.3%,-20.0%
COc1ccc(CNC(=O)c2sc3nc4c(c(C(F)(F)F)c3c2N)CCC4)cc1OC,21.3µM*,4.3%,-0.4%,-3.8%,-5.1%,-76.4%
Cc1cc(C(=O)O/N=C(\N)c2ccc(C(C)(C)C)cc2)no1,6.01µM*,10.2%,3.55µM*,11.1%,1.78µM*,/
COc1ccc(-c2noc(CSc3nnc(-c4ccncc4)n3-c3ccc(OC)cc3)n2)cc1,-11.3%,/,/,/,/,-39.5%
COc1ccc(NC(=O)c2oc3ccccc3c2NC(=O)Cc2ccc(F)cc2)c(OC)c1,-1.1%,/,/,/,/,-5.7%
CCOC(=O)c1c(C)[nH]c(C)c1S(=O)(=O)N1CCCC(C(=O)Nc2cc(C)ccc2C)C1 (stereo not drawn),1.9%,/,/,/,/,/
COc1ccc(OCCSc2nc(N)cc(N)n2)cc1,21.3µM*,0.731µM*,3.98µM*,-0.2%,3.98µM*,-6.5%
